# Screening data (PubChem BioAssay)
# An excerpt weighted towards active compounds, which were near 4.4% of everything screened.
# TRHR ag: TRH receptor (human) agonism | TRHR cells, calcium flux fluo-8, FDSS agonist mode | activation, % at 2 µM | 360,000 compounds, 0.18% hits | AID 493084; also: 0% is about no effect
#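 Steps: seed TRHR cells overnight; add fluo-8 no-wash Ca dye, RT 30 min–1.5 h; record 10 s baseline; pin-transfer compounds; monitor fluorescence 1 cycle/s for the agonist window. Calcium increases flag candidate agonists.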
# D1 ag: activates the human D1 dopamine receptor | P21728 | HEK293 T-REx D1 cells, calcium flux, agonist mode | activation, % at 2 µM | 360,000 compounds, 1% hits | AID 504660; also: 0% is about no effect
# Target sequence (P21728 whole entry, looked up): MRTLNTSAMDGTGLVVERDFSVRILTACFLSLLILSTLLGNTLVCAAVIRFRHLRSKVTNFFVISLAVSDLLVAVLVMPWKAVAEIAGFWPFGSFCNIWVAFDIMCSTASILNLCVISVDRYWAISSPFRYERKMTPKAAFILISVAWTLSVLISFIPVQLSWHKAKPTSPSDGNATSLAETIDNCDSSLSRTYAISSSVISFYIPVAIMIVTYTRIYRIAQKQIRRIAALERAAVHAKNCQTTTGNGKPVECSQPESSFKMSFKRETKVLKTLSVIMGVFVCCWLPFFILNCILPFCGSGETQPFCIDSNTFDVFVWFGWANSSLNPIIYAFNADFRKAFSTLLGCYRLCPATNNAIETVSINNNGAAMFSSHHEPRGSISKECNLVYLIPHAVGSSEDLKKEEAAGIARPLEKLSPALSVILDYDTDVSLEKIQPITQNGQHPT
#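 Inducible HEK293 T-REx D1 cells, force-coupled to calcium signalling, were plated at 4000 cells/well with tetracycline and held overnight at 30 C. After no-wash calcium dye loading, compound-evoked calcium rise over 180 s flagged agonists.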
# TRHR enhancer: TRH receptor (human) allosteric enhancement; P34981; TRHR cells, fluo-8 calcium fluorescence, EC20 TRH enhancement; enhancement, % at 2 µM; 360,000 compounds, 0.66% hits; in the data active = enhancement above about 30%; also: 0% is about no effect
#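 Enhancer read-out: after compound pinning and an initial kinetic agonist-mode read, an EC20 of TRH (10 nM final) was injected and fluo-8 calcium signal (Ex 480/Em 530) followed at 1 s/cycle for 100 cycles in TRHR-expressing cells.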
# D1 antag: blocks dopamine activation of the human D1 receptor. 360,000 compounds, 3.2% hits. activity change, negative = inhibition, % at 10 µM. AID 504652. HEK293 TREx D1 cells, calcium flux, dopamine EC80; active compounds read low. P21728; in the data active = activity change below about -30%; also: % is scaled to controls: 0 for no effect and ±100 for the full control effect
#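 After overnight tetracycline induction at 30 C, force-coupled D1 HEK293 cells took up a no-wash calcium dye at room temperature. Compounds were added and monitored 180 s, and the response to EC80 dopamine was then recorded.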
# USP1-UAF1 inh: blocks the human USP1/UAF1 deubiquitinase complex | O94782 | recombinant USP1/UAF1, Ub-Rhodamine cleavage fluorescence | Potency, µM (titrated, usually from 57.1 µM), for the others: top-dose activity change, negative = inhibition, usual class: inhibitors | 390,000 compounds, 0.23% hits | AID 743255; active = well fitted inhibition curve with a large enough effect; inconclusive = small, poorly fitted or top-dose-only effect; inactive = no such curve, though single readings can be large or run the other way; also: potency is read from the fitted curve at half-maximal effect; % is scaled to controls: 0 for no effect and ±100 for the full control effect; nearly all actives have a fitted effect of over 60% in size
#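 Step one: compound is pinned into 1nM USP1/UAF1 in HEPES pH 7.8 buffer with TCEP. Step two: 15 min room-temperature incubation. Step three: Ub-Rho (150nM final) starts cleavage, tracked by fluorescence over six one-minute reads.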
# D1 potentiator: human D1 dopamine receptor positive modulation; P21728; HEK293 TREx D1 cells, calcium flux, dopamine EC20 potentiation; potentiation, % at 10 µM; 360,000 compounds, 0.036% hits; AID 504651; in the data active = potentiation above about 30%; also: 0% is about no effect
# Active calls of the source: *; ? = inconclusive; / = no result shown; ! = a repeat was not active. Rule as the data show it, unless noted: active = activation above about 30%; inactive = the rest.
SMILES,TRHR ag,D1 ag,TRHR enhancer,D1 antag,USP1-UAF1 inh,D1 potentiator
CSc1ccc(CN(C)C(=O)c2cccc(S(=O)(=O)NCc3ccccc3)c2)cc1,0.4,16.3,-6.1,-32.9*,-25.3%,-11.0
CCOC(=O)C1CCCN(Cc2ccc(-c3ccccc3)cc2)C1 (centres undefined),-0.5,4.0,2.1,-16.6,-21.0%,4.8
CC(=O)Nc1ccc(S(=O)(=O)N2CCN(C(=O)Cc3ccccc3)CC2)cc1,0.1,0.7,-4.0,-13.5,-4.4%,-4.8
CCCCSc1nnc2c(n1)OC(c1ccc(Br)s1)Nc1ccccc1-2 (centres undefined),-0.4,1.4,-1.7,-13.8,-6.7%,0.5
O=C(NCc1cccnc1)Nc1cccc(Cl)c1Cl,-0.3,4.1,-5.0,-30.1*,-10.3%,-8.5
Cc1ccc[n+](CC(=O)Nc2c(Cl)cc(Cl)cc2Cl)c1,-0.6,0.7,0.3,19.5,-12.2%,-3.2
CCCS(=O)(=O)N1CCCC(C(=O)NCCCOCC)C1 (centres undefined),1.0,3.4,3.7,-0.2,7.9%,-2.3
COCCCN(Cc1ccco1)C(=O)c1cc2c(s1)-c1ccccc1OC2,-0.1,1.9,-5.9,-5.7,-21.9%,-5.3
COC(=O)c1ccc(Cn2c(=O)cc(C(F)(F)F)c3c(C)nn(C)c32)cc1,0.8,4.5,4.0,1.2,-11.6%,-2.5
COc1ccc(C)cc1NS(=O)(=O)c1cc(Br)cc2c1N(C(C)=O)C(C)C2 (centres undefined),0.1,-1.4,-4.4,-11.4,-4.8%,0.9
Cc1cc(C)nc(/N=C(\N)Nc2cccc(OCc3ccccc3)c2)n1,24.8,66.1*,-19.8,-54.9*,-20.1%,-15.0
NC(=O)c1ccc(-n2nnnc2Oc2ccccc2)cc1,0.1,-2.2,-0.1,-49.0*,-9.2%,1.5
COc1ccc(NC(=O)C(Cl)=C(Cl)Cl)cn1,0.0,1.3,0.4,-9.9,-17.5%,-4.7
COc1ccc(/C=N/NC(=O)c2cc[n+]([O-])cc2)cc1,0.1,1.3,-3.2,7.0,5.6%,-4.5
CCN(CC)S(=O)(=O)c1ccc(N=Nc2c(N)[nH]c(=O)[nH]c2=O)cc1,-1.0,1.9,-4.7,-41.1*,-9.9%,1.6
CC(=O)Nc1sc(C)c(C)c1C(=O)OCC(=O)Nc1cc(S(C)(=O)=O)ccc1Cl,-0.3,2.6,1.5,-22.5,-6.9%,-13.0
O=C(Nc1ccccc1C(F)(F)F)c1ncoc1-c1ccco1,-0.1,6.6,-4.0,9.0,-15.4%,1.6
CC1C2CC(C(CN(C)C)/C2=N/O)C1(C)C (centres undefined),0.5,1.7,-3.2,-50.8*,-8.9%,-4.8
CC1Cc2cc(S(=O)(=O)CCC(=O)Nc3ccc(Cl)cc3F)ccc2N1C(=O)C1CC1 (centres undefined),-0.4,3.9,3.1,-12.9,3.2%,-2.6
c1ccc(-n2nnnc2CN2CCOCC2)cc1,0.5,2.7,0.7,2.7,1.1%,4.1
Cc1cccc(OCC(=O)N/N=C\c2cn(C)c3ccccc23)c1,0.3,21.9,0.7,-34.1*,-16.3%,-1.1
COc1cc(SC)ccc1C(=O)OCC(=O)NC1CCCC1,0.5,2.3,-2.0,-11.5,-16.9%,-8.5
Clc1ccc(OCc2cc(-c3ccccc3)no2)cc1Cl,0.9,16.4,-3.3,-3.0,-18.6%,-2.8
CCc1cccc(C)c1NC(=O)CCCn1c(C)c2cnn(-c3ccccc3)c(=O)c2c1C,-0.2,0.2,-1.8,4.1,-17.2%,1.1
Cc1nc(-c2cccnc2)sc1C(=O)Nc1ccc(C(F)(F)F)cc1,0.9,2.0,3.8,-33.3*,-14.9%,-3.5
SMILES,TRHR ag,D1 ag,TRHR enhancer,D1 antag,USP1-UAF1 inh,D1 potentiator
Cc1ccccc1C(=O)NCc1ccc2c(c1)CCN2C(=O)c1ccccc1,-0.3,8.0,-5.7,-40.9*,-17.5%,-4.2
CCOC(=O)c1c(C)[nH]c(CCC(=O)NCc2cc(Br)ccc2OC)c1C,-0.8,-0.8,-10.4,-15.1,-20.0%,-3.0
CC(C)CN(c1ccccc1)S(=O)(=O)c1nnc(NC(=O)C(C)C)s1,0.5,3.2,0.3,-40.6*,-15.2%,-3.9
CCC(CC)C(=O)Nc1cccc(-c2nc3ncccn3c2C)c1,-0.9,0.2,-2.0,-4.6,?,4.7
C/C(=N/NC(=O)C1CCCN1C(=O)c1ccc([N+](=O)[O-])cc1)c1ccc(Br)cc1 (centres undefined),0.8,1.6,34.7*,-8.1,-3.7%,-4.3
COc1cc(OC)c(CN2CCc3c([nH]c4ccccc34)C2)cc1Br,0.7,7.0,-2.0,-48.8*,-22.2%,-8.7
CC(CCn1cccn1)NC(=O)c1cc(COc2ccc(F)cc2F)on1 (centres undefined),0.1,1.0,35.5*,2.9,-6.6%,-0.7
Cc1nn(S(=O)(=O)c2ccccc2)c(C)c1Sc1ccc([N+](=O)[O-])cc1,0.1,2.3,-7.5,-33.0*,-15.4%,-9.3
c1ccc(C2=Nn3c(nnc3-c3n[nH]c4c3CCC4)SC2)cc1,-0.4,2.4,0.9,-4.1,-7.3%,-6.7
COc1ccc(CCCc2nnc(SCC(=O)Nc3cccc(C)c3)o2)cc1,-0.7,46.5*!,7.7,-42.9*!,-18.1%,-2.9
N#Cc1c(-c2ccccc2)cc(-c2ccccc2)nc1SCC(O)CS(=O)(=O)Cc1ccccc1 (centres undefined),1.2,3.5,7.7,3.7,-24.1%,-2.5
Cc1ccc(-c2nn(-c3ccccc3)cc2/C=C/C(=O)Nc2nccs2)cc1,-0.9,13.3,-4.9,-30.9*,-8.3%,-5.2
c1ccc(CCNc2ccnc3cc4ccccc4cc23)cc1,0.4,34.0*,0.6,-82.5*,?,-16.9
CN(C)c1ccc(/C=C(\C#N)C(=O)NCc2ccco2)cc1,-2.6,35.1*,8.4,-3.5,/,-7.7
O=C(C[n+]1ccccc1)Nc1c(Cl)cc(Cl)cc1Cl,-0.7,2.3,38.7*,9.1,-16.0%,4.8
CCOC(=O)C1CCCN(Cc2cc(=O)oc3cc(C)ccc23)C1 (centres undefined),-0.7,0.0,-8.2,-41.1*,-15.3%,-2.5
Clc1ccc(/C=N/NC2=Nc3cccc4cccc2c34)cc1,0.2,6.7,-3.1,-33.1*,-12.9%,-8.3
c1cncc(CNc2ncnc3sc4c(c23)CCC4)c1,-1.0,3.6,-1.2,-43.4*,-26.1%,-1.1
